Screens deposited in PubChem by National Center for Advancing Translational Sciences (NCATS).
This is one part of a sample in which hits are shown more often than they occur.
Marburg entry inh: qHTS for inhibitors of binding or entry into cells for Marburg Virus; Marburg virus pseudotyped entry inhibition, cell reporter; Potency, µM (titrated, usually from 37.8 µM), without a hit: top-dose activity change, negative = inhibition, actives largely listed as inhibitors; 300,000 tested, 1.8% active; AID 540276, 2011; calls by dose curve; tested in HEK293 cells; also: potency is read from the fitted curve at half-maximal effect; % is scaled to controls: 0 for no effect and ±100 for the full control effect
VACV mCherry inh: qHTS for Stage-Specific Inhibitors of Vaccinia Orthopoxvirus: mCherry Reporter Primary qHTS; Vaccinia virus mCherry reporter infection, fluorescence; Potency, µM (highest dose often 36.5 µM), inactives show top-dose activity change, negative = inhibition, hits mostly inhibitors; 310,000 tested, 0.63% active; calls by dose curve; tested in A549 cells; also: potency is read from the fitted curve at half-maximal effect; % is scaled to controls: 0 for no effect and ±100 for the full control effect; nearly all actives have a fitted effect of over 35% in size
LASV entry inh: qHTS for Inhibitors of binding or entry into cells for Lassa Virus; 300,000 tested, 1.2% active; Potency, µM (titrated, usually from 37.9 µM), inactives show top-dose activity change, negative = inhibition, most hits filed as inhibitors; Lassa virus pseudotype entry inhibition, cell reporter; calls by dose curve; tested in HEK293 cells; also: potency is read from the fitted curve at half-maximal effect; % is scaled to controls: 0 for no effect and ±100 for the full control effect; nearly all actives have a fitted effect of over 50% in size
Cycloheximide cs: Cycloheximide Counterscreen for Small Molecule Inhibitors of Shiga Toxin; cell reporter, cycloheximide protein synthesis inhibition counterscreen; max response, %; AID 2314, 2010; 300,000 tested, 12% active; in the data active = max response mostly above about 13%, no sharp cut-off; inactive = mostly below about 14%; also: read at 38.3 µM for the half of the compounds with a filed dose; 0% is about no effect
Vaccinia Venus: qHTS for Stage-Specific Inhibitors of Vaccinia Orthopoxvirus: Venus Reporter Primary qHTS; 330,000 tested, 0.46% active; Potency, µM (top dose mostly 36.5 µM), for the others: top-dose activity change, negative = inhibition, most hits filed as inhibitors; Vaccinia virus Venus reporter expression, fluorescence; calls by dose curve; tested in A549 cells; also: potency is read from the fitted curve at half-maximal effect; % is scaled to controls: 0 for no effect and ±100 for the full control effect; nearly all actives have a fitted effect of over 30% in size
Shiga inhibitor: A qHTS for Small Molecule Inhibitors of Shiga Toxin | Vero cells, Shiga toxin protein synthesis inhibition reporter | 290,000 tested, 9.2% active | inhibition, % at 38.7 µM; in the data active = inhibition mostly above about 28%, no sharp cut-off; inactive = mostly below about 43%; also: 0% is about no effect
The depositor's hits bear a star; i = inactive; ? = inconclusive; nt = not tested or not shown; [ ] = remark or other dose.

SMILES	Marburg entry inh	VACV mCherry inh	LASV entry inh	Cycloheximide cs	Vaccinia Venus	Shiga inhibitor
Cc1nc(N)c(S(=O)(=O)c2ccccc2)c(Nc2ccc(Br)cc2)n1	7%[46.1 µM]	3%	-7%[46.1 µM]	nt	8%	nt
Cc1ccc2nc(N)nnc2c1	nt	i	nt	nt	-5%	nt
CCOc1ccc(OCC)c(NC(=O)c2nnn(CC(=O)Nc3ccc(C)cc3C)c2N)c1	7%[46.1 µM]	-8%	12%[46.1 µM]	nt	-7%	nt
O=S(=O)(NCCNc1ncc(C(F)(F)F)cc1Cl)C(F)(F)F	?	-6%	-4%	27	-27%	57*
CCN(CC)C(=O)CSc1ncccc1-c1nc2ccccc2[nH]1	20%[46.1 µM]	-13%	25%[46.1 µM]	17*	-14%	27
O=C(Cn1ccc2ccccc2c1=O)NCC(=O)N1CCN(c2ccc(F)cc2)CC1	4%[46.1 µM]	-28%	11%[46.1 µM]	1	-17%	-6
CCc1nnc(NC(=O)CSc2ccc(-c3nc4ccc(C)cc4[nH]3)cn2)s1	-24%	18%	?	32*	-7%	51*
C=Cc1cc2c(s1)c1cnn(Cc3ccccc3F)c(=O)c1n2C	nt	nt	nt	-4	nt	-6
CC(=O)Nc1ccc(NC(=O)c2ccc(COc3ccc(C)cc3)o2)cc1	?	-18%	-9%[46.1 µM]	19*	-7%	111*
Cc1ccc(-n2c(=S)[nH]c3c(oc4ccccc43)c2=O)cc1	13%	-11%	4%	40*	-3%	69*
COc1ccc(-c2csc(NC(=O)CSCc3c(C)noc3C)n2)cc1OC	?	-3%	11µM*	-2	-16%	-4
O=C(c1sccc1Cl)N1CCN(Cc2ccc3c(c2)OCO3)CC1	15%	i	-3%	10	-12%	15
CCCCCCCCCCCCCCCC[N+](C)(C)CCN(Cc1ccc(OC)cc1)c1ncccn1	nt	?	nt	nt	13µM*	nt
CC(C)(C)n1ncc2c(=O)n(CC(=O)NCc3ccccc3Cl)cnc21	?	nt	?	32*	-5%	64*
O=C(Nc1ccc2c(c1)CCC2)c1ccc(F)c(S(=O)(=O)N2CCOCC2)c1	?	i	?	27*	-20%	36*
COC(=O)C(=NNc1c(C)n(C)n(-c2ccccc2)c1=O)C(=O)OC	-14%	-17%	1%	-6	-1%	-9
Cc1ccc2c(-c3ccnc(Nc4ccccc4)n3)c(-c3ccc(F)cc3)nn2n1	nt	nt	25µM*	nt	nt	nt
O=C(Nc1cccc([N+](=O)[O-])c1)c1ccccc1	nt	nt	nt	18*	nt	30
COC(=O)c1ccc(NC(=O)Cc2ccccc2)cc1	?	-12%	17%	50*	-1%	100*
c1ccn2cc(CSC3=NCCS3)nc2c1	?	-22%[1.46 µM]	?	29*	-4%	121*
Cc1cccc(N(C)S(=O)(=O)c2cc3[nH]c(=O)c(=O)[nH]c3cc2C)c1	nt	2%	-9%[46.1 µM]	nt	-3%	nt
CCCNC(=O)Cn1c2ccccc2c2nc(=O)cc(C)n21	nt	20%	nt	2	9%	-13
O=C(/C=C/c1cccs1)c1ccc(NC(=O)c2cccc(Br)c2)cc1	-7%	nt	0%	62*	nt	131*
O=C(Nc1cccc(S(=O)(=O)N2CCCC2)c1)c1ccc2ccccc2n1	?	-9%	?	5	-13%	-2
COc1cc(OC)c(NC(=O)C2CCN(C(=O)c3sc4nc[nH]c(=O)c4c3C)CC2)cc1Cl	nt	-8%	?	nt	-7%	nt
SMILES	Marburg entry inh	VACV mCherry inh	LASV entry inh	Cycloheximide cs	Vaccinia Venus	Shiga inhibitor
Cc1cc(-c2nnc(-c3cccc(Cl)c3)o2)no1	?	i[7.34 µM]	1%	37*	1%[7.34 µM]	93*
COc1cccc2c1Oc1nc(-c3ccccc3)nc(SCC(=O)N3CCCCC3)c1C2	-1%[46.1 µM]	-6%	6%[46.1 µM]	nt	-7%	nt
CC(=O)Nc1ccc(C(=O)CSc2nnnn2C(C)C)cc1	20%	-18%	-6%	21*	-12%	81*
NCCNS(=O)(=O)c1ccc(Cl)c2ccncc12	nt	nt	nt	-2	nt	-3
Cc1ccc2c(CN3CCC(C)CC3)cc(=O)oc2c1C	nt	nt	nt	55*	nt	123*
CCCCC(=O)N/C(N)=N/c1nc2ccccc2o1	?	i	?	43*	-20%	36*
CN1CCN(/N=C/c2c3ccccc3c(Cl)c3ccccc23)CC1	?	-26%	?	3	-20%	-8
O=C(c1cc2cc(Cl)ccc2[nH]1)N1CCc2ccccc2C1	nt	nt	nt	8	nt	7
CC(C)CCn1c(O)c(N=Nc2ccccn2)c2ccccc21	-16%	-27%	?	5	-1%	12
CCCn1c(-c2cccs2)nc2nc3ccccc3nc21	?	nt	0%	11	nt	27
C=CC[C@@H](CC(=O)N(CCO)Cc1ccccc1)C(=O)N[C@H](COC(=O)[C@@H](CC=C)CC(=O)OC(C)(C)C)Cc1c[nH]c2ccccc12	nt	-30%	nt	nt	?	nt
c1ccc(-c2ccccc2OCCCN2CCCCCC2)cc1	nt	?	nt	-3	-27%	-12
CCOC(=O)/C=C1\CN(Cc2ccc(OC)cc2)S(=O)(=O)c2ccc(C(F)(F)F)cc21	nt	i	nt	nt	-9%	nt
O=C(Cn1nc(C(=O)O)c2ccccc2c1=O)Nc1cccc(S(=O)(=O)N2CCCCC2)c1	-10%[46.1 µM]	-9%	18%[46.1 µM]	nt	14%	nt
Cc1sc(NC(=O)c2ccco2)c(CN2CCN(Cc3ccccc3)CC2)c1C	13µM*	-27%	?	7	-20%	4
COc1ccc(C2c3cc4c(cc3OC(N3CCOCC3)C2C)OCO4)c(OC)c1 (stereo not drawn)	?	?	6.3µM*	nt	?	nt
Cc1ccc2nc(-c3cc(NC(=O)/C=C/c4ccccc4)ccc3Cl)oc2c1	nt	-11%	?	nt	-9%	nt
O=C(CSCc1ccccc1Cl)NNC(=S)Nc1ccccc1	13%	i	9%	11*	-11%	33
CCCCOc1ccc(C2=CSC3=NCCN23)cc1[N+](=O)[O-]	22µM*	-10%	-27%	-2	-10%	2
CC(=O)c1ccc(S(=O)(=O)Nc2ccccc2C(=O)NC2CC2)cc1	?	-14%	21%	nt	-4%	nt
C(=C\c1cc(/C=C/c2ccccc2)ncn1)/c1ccccc1	7%	nt	4%	71*	nt	82*
COc1ccccc1C(=O)N1CCN(C(=O)[C@H]2O[C@@H](n3cnc4c(N)ncnc43)[C@H](O)[C@@H]2O)CC1	nt	2%	nt	nt	9%	nt
Fc1ccc([C@@H]2Nc3ccccc3[C@@H]3C=CC[C@@H]32)cc1	?	10%	-2%[46.1 µM]	nt	-2%	nt
CCOc1cc(NC(=S)NCC2CCCO2)c(OCC)cc1NC(=O)c1ccccc1 (stereo not drawn)	-17%	nt	-1%	-3	nt	8
CC1CC(C)CN(C(=O)c2cc3cc(Br)cc(Br)c3o2)C1 (stereo not drawn)	?	-23%	?	31*	-17%	41*
CSc1cccc(NC(=O)/C=C/c2cccc(Cl)c2)c1	?	-12%	?	72*	-20%	143*
Cc1ccc(CNC(=O)CCCn2nc(C)n3ccnc3c2=O)cc1	nt	45%	nt	-2	3%	-5
COCCn1nnnc1SCC(=O)c1ccccc1	13%	2%	25%	14*	8%	34
O=C(NCc1ccccc1Cl)C(=O)NCC(c1ccc2c(c1)OCO2)N1CCOCC1 (stereo not drawn)	nt	-16%	-1%[46.1 µM]	nt	-9%	nt
